Tests used:
Assay in all cases: DAPPL (digital affinity profiling via proximity ligation, sequencing); 10 mM Tris-HCl pH 7.5, 50 mM NaCl, 1 mM DTT, 4% glycerol, room temperature, 30 min; GST-TFs on glutathione beads, 16-mer random dsDNA library, 0.1% formaldehyde crosslink after washing; high values mean tight binding
Conditions in all cases: protein: recombinant; tags: N-terminal GST; dsDNA, one strand shown
[1] = target: T1, FLI1 (Homo sapiens, UniProt Q01543 1-452)
T1 sequence: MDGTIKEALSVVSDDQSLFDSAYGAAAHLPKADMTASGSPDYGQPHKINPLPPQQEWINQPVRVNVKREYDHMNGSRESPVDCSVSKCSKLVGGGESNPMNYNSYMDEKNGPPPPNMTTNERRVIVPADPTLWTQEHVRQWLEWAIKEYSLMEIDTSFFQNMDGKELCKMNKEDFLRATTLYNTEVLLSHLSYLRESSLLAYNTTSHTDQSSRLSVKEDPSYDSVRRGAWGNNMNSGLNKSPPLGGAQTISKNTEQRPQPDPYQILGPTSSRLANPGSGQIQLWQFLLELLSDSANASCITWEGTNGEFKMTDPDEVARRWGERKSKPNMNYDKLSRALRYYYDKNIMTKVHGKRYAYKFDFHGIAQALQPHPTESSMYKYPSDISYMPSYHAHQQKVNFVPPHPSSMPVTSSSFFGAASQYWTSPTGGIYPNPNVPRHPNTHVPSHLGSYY
Procedure, shortened: (§1)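 Sequencing on an Illumina NextSeq500 followed washing, crosslinking with 0.1% formaldehyde, proximity ligation (BsaI/T4 ligase, 1 h, 37 °C) and PCR amplification of pools that had been incubated for 30 min at room temperature with 200 nmole of a random double-stranded 16-mer DNA library in Tris/NaCl/DTT/glycerol buffer. Each pool held DNA-barcoded human transcription factors, expressed in yeast as GST fusions and captured on glutathione beads, plus a tag-only sample. Binding signal is a hexamer's read frequency for a factor divided by its frequency in the tag-only sample.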

[2] = target: T2, ELK1 (Homo sapiens, UniProt P19419 1-428)
T2 sequence: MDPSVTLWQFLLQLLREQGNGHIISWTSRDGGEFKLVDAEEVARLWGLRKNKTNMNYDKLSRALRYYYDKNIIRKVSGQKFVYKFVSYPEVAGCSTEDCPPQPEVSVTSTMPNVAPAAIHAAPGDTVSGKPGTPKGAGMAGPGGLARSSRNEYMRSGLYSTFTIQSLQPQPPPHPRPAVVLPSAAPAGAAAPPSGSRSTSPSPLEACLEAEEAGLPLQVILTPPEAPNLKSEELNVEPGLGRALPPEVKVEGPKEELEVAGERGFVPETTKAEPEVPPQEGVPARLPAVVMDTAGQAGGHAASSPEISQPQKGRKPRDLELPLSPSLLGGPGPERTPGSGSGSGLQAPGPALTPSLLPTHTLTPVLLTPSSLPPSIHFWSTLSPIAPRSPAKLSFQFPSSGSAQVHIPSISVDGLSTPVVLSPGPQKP
Procedure, shortened: as §1

[3] = target: T3, GABPA (Homo sapiens, UniProt Q06546 1-454)
T3 sequence: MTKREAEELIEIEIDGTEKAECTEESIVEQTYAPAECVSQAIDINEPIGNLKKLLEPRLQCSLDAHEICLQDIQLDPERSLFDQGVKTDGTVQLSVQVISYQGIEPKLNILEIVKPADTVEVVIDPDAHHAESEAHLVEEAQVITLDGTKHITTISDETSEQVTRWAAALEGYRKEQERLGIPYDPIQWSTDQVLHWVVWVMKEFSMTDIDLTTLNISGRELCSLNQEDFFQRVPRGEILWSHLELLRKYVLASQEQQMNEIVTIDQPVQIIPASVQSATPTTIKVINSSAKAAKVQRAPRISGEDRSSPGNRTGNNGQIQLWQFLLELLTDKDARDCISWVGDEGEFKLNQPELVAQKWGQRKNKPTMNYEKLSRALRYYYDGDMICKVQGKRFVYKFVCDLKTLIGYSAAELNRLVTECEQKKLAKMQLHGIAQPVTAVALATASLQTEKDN
Procedure, shortened: as §1

[4] = target: T4, ERG (Homo sapiens, UniProt P11308 1-479)
T4 sequence: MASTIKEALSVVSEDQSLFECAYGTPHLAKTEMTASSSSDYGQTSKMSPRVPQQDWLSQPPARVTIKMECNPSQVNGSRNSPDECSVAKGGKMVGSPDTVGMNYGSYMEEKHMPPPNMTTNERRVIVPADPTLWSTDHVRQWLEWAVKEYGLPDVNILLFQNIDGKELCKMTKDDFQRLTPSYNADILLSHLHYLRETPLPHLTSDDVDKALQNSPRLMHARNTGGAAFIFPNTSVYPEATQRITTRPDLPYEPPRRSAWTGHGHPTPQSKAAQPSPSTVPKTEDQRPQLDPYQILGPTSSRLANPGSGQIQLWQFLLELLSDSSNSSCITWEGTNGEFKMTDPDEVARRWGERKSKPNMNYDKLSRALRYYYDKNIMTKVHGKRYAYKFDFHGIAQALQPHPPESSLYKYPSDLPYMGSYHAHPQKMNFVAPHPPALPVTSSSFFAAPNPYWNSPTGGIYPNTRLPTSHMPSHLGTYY
Procedure, shortened: as §1

[5] = target: ELF1 (Homo sapiens, UniProt P32519 1-619)
Procedure, shortened: as §1

[6] = target: T5, EHF (Homo sapiens, UniProt Q9NZC4 1-300)
T5 sequence: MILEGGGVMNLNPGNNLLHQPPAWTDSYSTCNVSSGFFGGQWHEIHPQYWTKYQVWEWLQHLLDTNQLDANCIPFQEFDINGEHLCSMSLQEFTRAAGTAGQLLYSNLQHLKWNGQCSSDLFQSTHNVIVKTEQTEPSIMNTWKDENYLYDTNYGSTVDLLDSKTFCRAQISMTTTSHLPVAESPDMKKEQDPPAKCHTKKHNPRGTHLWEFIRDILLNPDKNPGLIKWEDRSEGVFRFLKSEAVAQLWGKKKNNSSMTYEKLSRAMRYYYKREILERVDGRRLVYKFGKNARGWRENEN
Procedure, shortened: as §1

[7] = target: SPI1 (Homo sapiens, UniProt P17947 1-270)
Procedure, shortened: as §1

[8] = target: SPIB (Homo sapiens, UniProt Q01892 1-262)
Procedure, shortened: as §1

[9] = target: T6, ELK3 (Homo sapiens, UniProt P41970 1-407)
T6 sequence: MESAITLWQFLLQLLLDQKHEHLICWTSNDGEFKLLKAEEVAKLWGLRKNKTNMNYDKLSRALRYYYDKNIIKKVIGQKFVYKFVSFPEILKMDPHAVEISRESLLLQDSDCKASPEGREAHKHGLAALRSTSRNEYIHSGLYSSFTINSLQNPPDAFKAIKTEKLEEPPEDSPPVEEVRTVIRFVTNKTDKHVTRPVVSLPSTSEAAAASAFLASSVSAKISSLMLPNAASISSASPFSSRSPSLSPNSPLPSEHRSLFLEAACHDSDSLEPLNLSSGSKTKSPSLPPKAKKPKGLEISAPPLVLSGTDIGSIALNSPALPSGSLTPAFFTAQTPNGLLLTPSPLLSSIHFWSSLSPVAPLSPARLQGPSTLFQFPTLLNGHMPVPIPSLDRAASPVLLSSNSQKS
Procedure, shortened: as §1

Sequence of SPIB (Q01892 whole entry): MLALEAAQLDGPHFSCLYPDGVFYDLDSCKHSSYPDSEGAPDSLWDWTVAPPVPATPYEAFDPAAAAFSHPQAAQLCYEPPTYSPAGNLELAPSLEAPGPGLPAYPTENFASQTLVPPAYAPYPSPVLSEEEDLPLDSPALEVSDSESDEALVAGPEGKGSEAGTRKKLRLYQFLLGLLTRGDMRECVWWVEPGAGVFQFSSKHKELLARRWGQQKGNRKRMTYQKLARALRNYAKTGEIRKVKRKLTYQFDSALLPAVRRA
Sequence of ELF1 (P32519 whole entry): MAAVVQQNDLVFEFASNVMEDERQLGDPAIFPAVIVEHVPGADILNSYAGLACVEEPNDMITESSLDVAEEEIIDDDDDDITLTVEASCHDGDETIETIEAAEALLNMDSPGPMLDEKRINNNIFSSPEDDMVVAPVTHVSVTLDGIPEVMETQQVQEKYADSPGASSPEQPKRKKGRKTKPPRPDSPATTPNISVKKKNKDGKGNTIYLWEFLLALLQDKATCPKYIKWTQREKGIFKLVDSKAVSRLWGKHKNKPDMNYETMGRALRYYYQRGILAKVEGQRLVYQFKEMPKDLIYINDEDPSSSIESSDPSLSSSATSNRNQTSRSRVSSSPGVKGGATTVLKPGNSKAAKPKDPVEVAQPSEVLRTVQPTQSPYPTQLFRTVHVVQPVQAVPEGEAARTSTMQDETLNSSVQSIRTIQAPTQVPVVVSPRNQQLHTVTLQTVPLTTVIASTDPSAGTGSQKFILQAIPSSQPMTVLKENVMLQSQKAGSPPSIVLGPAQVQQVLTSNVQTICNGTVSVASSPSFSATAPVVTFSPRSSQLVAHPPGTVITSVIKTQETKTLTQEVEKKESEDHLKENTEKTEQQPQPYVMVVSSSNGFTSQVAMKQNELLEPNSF

Sequence	binding signal [1]	binding signal [2]	binding signal [3]	binding signal [4]	binding signal [5]	binding signal [6]	binding signal [7]	binding signal [8]	binding signal [9]
ATAACA	1.2 fold enrichment (6-mer frequency, TF over GST control)	1.29 fold enrichment (6-mer frequency, TF over GST control)	1.22 fold enrichment (6-mer frequency, TF over GST control)	1.25 fold enrichment (6-mer frequency, TF over GST control)	1.28 fold enrichment (6-mer frequency, TF over GST control)	1.19 fold enrichment (6-mer frequency, TF over GST control)	1.16 fold enrichment (6-mer frequency, TF over GST control)	1.33 fold enrichment (6-mer frequency, TF over GST control)	1.24 fold enrichment (6-mer frequency, TF over GST control)
TCACTT	1.56 fold enrichment (6-mer frequency, TF over GST control)	1.78 fold enrichment (6-mer frequency, TF over GST control)	1.52 fold enrichment (6-mer frequency, TF over GST control)	1.8 fold enrichment (6-mer frequency, TF over GST control)	1.66 fold enrichment (6-mer frequency, TF over GST control)	1.67 fold enrichment (6-mer frequency, TF over GST control)	2.11 fold enrichment (6-mer frequency, TF over GST control)	1.82 fold enrichment (6-mer frequency, TF over GST control)	1.69 fold enrichment (6-mer frequency, TF over GST control)
GGTCTC	2.92 fold enrichment (6-mer frequency, TF over GST control)	2.66 fold enrichment (6-mer frequency, TF over GST control)	2.5 fold enrichment (6-mer frequency, TF over GST control)	2.46 fold enrichment (6-mer frequency, TF over GST control)	2.74 fold enrichment (6-mer frequency, TF over GST control)	2.55 fold enrichment (6-mer frequency, TF over GST control)	2.89 fold enrichment (6-mer frequency, TF over GST control)	2.59 fold enrichment (6-mer frequency, TF over GST control)	2.2 fold enrichment (6-mer frequency, TF over GST control)
CTGGTT	1.36 fold enrichment (6-mer frequency, TF over GST control)	1.3 fold enrichment (6-mer frequency, TF over GST control)	1.2 fold enrichment (6-mer frequency, TF over GST control)	1.31 fold enrichment (6-mer frequency, TF over GST control)	1.31 fold enrichment (6-mer frequency, TF over GST control)	1.18 fold enrichment (6-mer frequency, TF over GST control)	1.45 fold enrichment (6-mer frequency, TF over GST control)	1.24 fold enrichment (6-mer frequency, TF over GST control)	1.21 fold enrichment (6-mer frequency, TF over GST control)
TCTTTC	1.43 fold enrichment (6-mer frequency, TF over GST control)	1.27 fold enrichment (6-mer frequency, TF over GST control)	1.41 fold enrichment (6-mer frequency, TF over GST control)	1.3 fold enrichment (6-mer frequency, TF over GST control)	1.37 fold enrichment (6-mer frequency, TF over GST control)	1.43 fold enrichment (6-mer frequency, TF over GST control)	1.51 fold enrichment (6-mer frequency, TF over GST control)	1.41 fold enrichment (6-mer frequency, TF over GST control)	1.39 fold enrichment (6-mer frequency, TF over GST control)
ATCCTG	1.38 fold enrichment (6-mer frequency, TF over GST control)	1.43 fold enrichment (6-mer frequency, TF over GST control)	1.34 fold enrichment (6-mer frequency, TF over GST control)	1.62 fold enrichment (6-mer frequency, TF over GST control)	1.36 fold enrichment (6-mer frequency, TF over GST control)	1.41 fold enrichment (6-mer frequency, TF over GST control)	1.4 fold enrichment (6-mer frequency, TF over GST control)	1.55 fold enrichment (6-mer frequency, TF over GST control)	1.5 fold enrichment (6-mer frequency, TF over GST control)
TAGCAC	1.16 fold enrichment (6-mer frequency, TF over GST control)	1.12 fold enrichment (6-mer frequency, TF over GST control)	1.24 fold enrichment (6-mer frequency, TF over GST control)	1.15 fold enrichment (6-mer frequency, TF over GST control)	1.15 fold enrichment (6-mer frequency, TF over GST control)	1.16 fold enrichment (6-mer frequency, TF over GST control)	1.06 fold enrichment (6-mer frequency, TF over GST control)	1.15 fold enrichment (6-mer frequency, TF over GST control)	1.19 fold enrichment (6-mer frequency, TF over GST control)
GATTCC	1.19 fold enrichment (6-mer frequency, TF over GST control)	1.05 fold enrichment (6-mer frequency, TF over GST control)	1.08 fold enrichment (6-mer frequency, TF over GST control)	1.2 fold enrichment (6-mer frequency, TF over GST control)	1.18 fold enrichment (6-mer frequency, TF over GST control)	1.15 fold enrichment (6-mer frequency, TF over GST control)	1.14 fold enrichment (6-mer frequency, TF over GST control)	1.16 fold enrichment (6-mer frequency, TF over GST control)	1.17 fold enrichment (6-mer frequency, TF over GST control)
